# Laboratory results published in the supplement of paper PMC4166925.
# ± gives the standard deviation of the averaged measurements. The full ranking holds about 33,000 sequences; the median of “E-score (dimensionless, -0.5 to 0.5)” is about -0.046, and the highest 2% start at about 0.36. This excerpt belongs to a sample that is enriched for the highest values.
# System: T1, SpTbr T-box DNA-binding domain (GST fusion)
# T1 sequence: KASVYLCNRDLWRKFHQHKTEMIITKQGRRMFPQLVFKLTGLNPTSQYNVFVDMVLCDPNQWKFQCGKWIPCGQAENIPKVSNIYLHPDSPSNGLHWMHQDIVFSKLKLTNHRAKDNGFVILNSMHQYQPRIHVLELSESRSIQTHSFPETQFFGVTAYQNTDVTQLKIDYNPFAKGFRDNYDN
# Experiment: PBM E-score of 8-mer (E-score (dimensionless, -0.5 to 0.5)); Tbr is Tbrain of the sea star Patiria miniata (Pm) or the sea urchin Strongylocentrotus purpuratus (Sp); higher = stronger binding preference
# Conditions: the construct has about 5 more residues each side
# Method: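 Universal protein-binding microarray (Agilent AMADID 016060, 60-bp probes with a 35-bp variable region) incubated with 200 nM GST-fused Strongylocentrotus purpuratus Tbr T-box DNA-binding domain (residues 362-554) in PBS pH 7.5. Scored for every ungapped 8-mer (given with its reverse complement) as E-score (range -0.5 to 0.5; >0.45 counts as bound) and Z-score of median probe intensity. Two replicate arrays (datasets 1 and 2).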
# 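Further: protein at 200 nM in PBS on universal double-stranded arrays.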
row,Sequence,PBM E-score of 8-mer
1,CAGGCTAC,-0.221 ± 0.014
2,CTTCCTCC,-0.204 ± 0.065
3,GCCGACAC,0.397 ± 0.0048
4,ATCAATCC,-0.172 ± 0.082
5,GCGTGCTA,0.21 ± 0.019
6,ACACTTAT,0.402 ± 0.0068
7,ACACTTTG,0.379 ± 0.005
8,AGTAGAAT,-0.219 ± 0.017
9,CACACTGA,0.235 ± 0.0071
10,ACTTGTGG,0.205 ± 0.00054
11,CGCTAACG,0.373 ± 0.0088
12,CAAGTGTA,0.249 ± 0.051
13,ATGGGAAC,-0.109 ± 0.011
14,GCCCGACC,-0.213 ± 0.054
15,GAGTGTTA,0.386 ± 0.021
16,CAACACGA,0.185 ± 0.0087
17,CAGCAACC,-0.109 ± 0.025
18,CCCACACG,0.15 ± 0.1
19,CTGTGAGA,0.292 ± 0.0058
20,AGTGTTCC,0.0182 ± 0.013
21,GATGTCAA,0.197 ± 0.0064
22,ATGACGGA,-0.139 ± 0.0034

row,Sequence,PBM E-score of 8-mer
1,AATCTCTC,-0.1 ± 0.11
2,ATGTGACG,0.285 ± 0.026
3,GGATCCAC,-0.00958 ± 0.069
4,AGGGTGCG,0.402 ± 0.01
5,AAAGTGGT,0.00031 ± 0.043
6,CAGTGTTA,0.31 ± 0.028
7,AACCTTCG,-0.0878 ± 0.018
8,ATCGCGAA,0.367 ± 0.032
9,AAGGTGTA,0.394 ± 0.023
10,CAACACCA,0.37255 ± 7.8e-05
11,ATGCACGC,-0.0415 ± 0.12
12,AAACACCA,0.238 ± 0.027
13,AACACATT,0.383 ± 0.024
14,GGTGATAC,0.221 ± 0.028
15,AAGGGTAG,-0.0117 ± 0.11
16,AGGTGCGC,0.3101 ± 0.0015
17,ATCCACAC,0.357 ± 0.0097
18,ACACGTCT,0.342 ± 0.0038
19,CACACGTA,0.356 ± 0.0042
20,CTGTACCA,-0.0774 ± 0.055
21,CGCTACAA,0.107 ± 0.069
22,CCACGTGC,0.114 ± 0.074

row,Sequence,PBM E-score of 8-mer
1,ACGTGATG,0.0808 ± 0.05
2,ATGTGCTA,0.328 ± 0.024
3,ACAGTCCG,0.00019 ± 0.0047
4,TATGTCAA,0.159 ± 0.0082
5,AGCTGTCC,0.00624 ± 0.016
6,TGGTGACA,0.39 ± 0.0062
7,CGAAGACC,-0.109 ± 0.036
8,GAGGTGGA,0.06436 ± 0.00017
9,GGTTAGCA,0.257 ± 0.034
10,AGTGCGTA,0.0849 ± 0.013
11,CCCGCTTC,0.139 ± 0.082
12,ACACACAA,0.148 ± 0.02
13,ACGCAGGC,-0.149 ± 0.011
14,ATCACTTA,0.0863 ± 0.053
15,ATCGACAG,0.286 ± 0.005
16,GGAGCTAA,-0.165 ± 0.013
17,GCCCACTA,-0.0422 ± 0.07
18,AACGTGTC,0.372 ± 0.0067
19,GCAATCGC,0.212 ± 0.0066
20,GTTTACGA,0.0241 ± 0.021
21,GTGATAAC,0.395 ± 0.0074
22,AGTTCGCG,0.296 ± 0.038

row,Sequence,PBM E-score of 8-mer
1,AAACCTCG,0.0284 ± 0.048
2,CTCGCAGA,0.0495 ± 0.024
3,CGGTGCTA,0.258 ± 0.035
4,TAAGCGAA,-0.0797 ± 0.053
5,CTCGCTAA,0.232 ± 0.043
6,AACGTGTG,0.4114 ± 0.0041
7,ATACCTGG,0.0363 ± 0.063
8,AGTAGGAG,-0.00869 ± 0.02
9,CGTGTGAC,0.399 ± 0.012
10,CTGACATC,-0.107 ± 0.031
11,CGGCGACA,0.296 ± 0.018
12,ATAGGAGC,-0.181 ± 0.022
13,ACCTACTA,0.17 ± 0.057
14,AGCCAATG,-0.218 ± 0.056
15,GTCGACAC,0.394 ± 0.018
16,GGTGACAC,0.4606 ± 0.0026
17,AGGGCGTG,0.281 ± 0.01
18,ATGTGCCC,-0.0447 ± 0.038
19,ATATTAAA,-0.0775 ± 0.025
20,GACAACAC,0.385 ± 0.0048
